Experimental findings from PubChem BioAssay (NCATS) are described below.

Active and inactive are the calls of the source. How the calls were made is not given here.

Experiment [1] in a line: Immunotoxin (HA22) sensitization/mitigation study. Vehicle arm (PBS) (AID 1159510).
The nature of experiment [2]: Immunotoxin (SS1P) sensitization/mitigation study. Vehicle arm (DMEM) (AID 1159513).
Potency means the concentration at half of the fitted maximal effect.

For `Fc1ccc(Cl)cc1-c1nc(Nc2ccncc2)c2nccnc2n1`, the Potency entry in experiment [1] and in experiment [2] was “inactive” each time.

Consider `O=C(O)CCC1CCC(c2cc(F)ccc2F)(S(=O)(=O)c2ccc(Cl)cc2)CC1` (centres undefined), for which the Potency entry in experiment [1] and in experiment [2] was “inactive” each time.

On to `C1Cc2[nH]nc(-c3nn[nH]n3)c2C1`, for which the Potency result in experiment [1] and in experiment [2] was “inactive” each time.

As for `O=C(C=Cc1ccc(/C=C/C(=O)Nc2ccc(C3=NCCN3)cc2)cc1)Nc1ccc(C2=NCCN2)cc1`, the Potency result in experiment [1] and in experiment [2] was “inactive” in each case.

`COc1ccc(-c2ccc3c(N4CCOCC4)nc(N4C[C@@H](C)O[C@@H](C)C4)nc3n2)cc1CO`: the results for the Potency in experiment [1] and in experiment [2] were 1.48 µM (active) and 0.105 µM (active), respectively.

With `Cc1cc2c(F)c(Oc3ncnn4cc(OC[C@@H](C)O)c(C)c34)ccc2[nH]1`, the Potency in experiment [1] and in experiment [2] was 14.8 µM (active) in each case.

Turning to `Cc1ccc(C(=O)N(CCCN)[C@@H](c2nc3cc(Cl)ccc3c(=O)n2Cc2ccccc2)C(C)C)cc1`, the results for the Potency in experiment [1] and in experiment [2] were 0.0037 µM (active) and 0.0053 µM (active), respectively.

On to `CC(C)C(=O)Nc1ncc(-c2cc(C(F)F)nn2-c2c(Cl)cccc2Cl)s1`, for which the Potency in experiment [1] is 11.8 µM (active); in experiment [2], 18.7 µM (active).

With `CNC(=O)c1cc(Oc2ccc(NC(=O)Nc3ccc(Cl)c(C(F)(F)F)c3)c(F)c2)ccn1`, the Potency in experiment [1] was 20.9 µM (active); in experiment [2], 26.4 µM (active).

With `O=C(Nc1ccc(F)c(C(F)(F)F)c1)Nc1nnc(-c2ccncc2)s1`, the Potency in experiment [1] was 2.09 µM (active); in experiment [2], 5.9 µM (active).

`CN([C@@H](Cc1ccc(OS(=O)(=O)c2cccc3cnccc23)cc1)C(=O)N1CCN(c2ccccc2)CC1)S(=O)(=O)c1cccc2cnccc12`: the Potency result in experiment [1] and in experiment [2] was “inactive” throughout.

As for `O=c1cc(N2CCOCC2)oc2c(-c3cccc4c3sc3ccccc34)cccc12`, the Potency in experiment [1] was 16.6 µM (active); in experiment [2], 29.6 µM (active).

For the compound `COc1cccc2nc(-c3cccs3)nc(NN3C(=O)C=C(C)C3=O)c12`, the Potency in experiment [1] is 0.0166 µM (active); in experiment [2] it was 5.9 µM (active).

Consider `CCCCCN(CCC12CC3CC(CC(C3)C1)C2)C(=O)NCCCc1ccncc1`, for which the Potency in experiment [1] is 11.8 µM (active); in experiment [2], 23.5 µM (active).

Take `Cc1cnc(Nc2ccc(F)cc2Cl)nc1-c1c[nH]c(C(=O)N[C@H](CO)c2cccc(Cl)c2)c1`: the Potency is 23.5 µM (active) in experiment [1] and 20.9 µM (active) in experiment [2].

Consider `Cn1cc(-c2ccc3nnc(C(F)(F)c4ccc5ncccc5c4)n3n2)cn1`, for which the Potency entry in experiment [1] and in experiment [2] was “inactive” each time.

With `COc1cc2c(cc1OC)CN(CCc1ccc(NC(=O)c3cccc4c(=O)c5cccc(OC)c5[nH]c34)cc1)CC2`, the Potency in experiment [1] is 18.7 µM (active). For the same compound, the Potency result in experiment [2] was “inactive”.

For the compound `CS(=O)(=O)c1ccc(C(=O)Nc2ccc(Cl)c(-c3ccccn3)c2)c(Cl)c1`, the Potency result in experiment [1] and in experiment [2] was “inactive” throughout.

With `COc1cccc2c1CCCC2CCCN1CCN(C2CCCCC2)CC1` (centres undefined), the Potency is 16.6 µM (active) in experiment [1] and 7.43 µM (active) in experiment [2].

Take `C[C@@H](Oc1cc(-n2cnc3ccc(CN4CCN(C)CC4)cc32)sc1C(N)=O)c1ccccc1C(F)(F)F`: the Potency is 0.0132 µM (active) in experiment [1] and 0.0019 µM (active) in experiment [2].

Regarding `COc1ccc(-c2ccc3c(N4CCOC[C@H]4C)nc(N4CCOC[C@H]4C)nc3n2)cc1CO`, the results for the Potency in experiment [1] and in experiment [2] were 0.469 µM (active) and 0.0105 µM (active), respectively.

Take `COC(=O)c1ccc2c(C(=Nc3ccc(N(C)C(=O)CN4CCN(C)CC4)cc3)c3ccccc3)c(O)[nH]c2c1`: the values for the Potency in experiment [1] and in experiment [2] were 0.209 µM (active) and 1.18 µM (active), respectively.

Consider `O=S(=O)(N=Cc1c(O)ccc2ccccc12)c1cccs1`, for which the Potency in experiment [1] was 16.6 µM (active). For the same compound, in experiment [2], the Potency entry was “inactive”.

`CCOC(=O)C(C)Oc1cccc2c(=O)n(CC(=O)Nc3ccc4c(c3)OCCO4)ccc12` (centres undefined): the Potency entry in experiment [1] and in experiment [2] was “inactive” in each case.

Regarding `Cc1nnc(C(C)C)n1C1CC2CCC(C1)N2CC[C@H](NC(=O)C1CCC(F)(F)CC1)c1ccccc1` (some centres undefined), the Potency entry in experiment [1] and in experiment [2] was “inactive” throughout.

In the case of `COc1cc2ncn(-c3cc(OCc4ccccc4C(F)(F)F)c(C(N)=O)s3)c2cc1OC`, the Potency in experiment [1] was 0.296 µM (active); in experiment [2], 0.166 µM (active).

For `c1ccc(-c2nn3c(c2-c2ccnc4cc(OCCN5CCOCC5)ccc24)CCC3)nc1`, the Potency in experiment [1] is 26.4 µM (active). Also, the Potency result in experiment [2] was “inactive”.

Consider `O=C(NOC[C@H](O)CO)c1ccc(F)c(F)c1Nc1ccc(I)cc1F`, for which the Potency entry in experiment [1] and in experiment [2] was “inactive” in each case.

`Cc1ccc(F)c(NC(=O)Nc2ccc(-c3cccc4[nH]nc(N)c34)cc2)c1`: the Potency in experiment [1] is 5.26 µM (active); in experiment [2], 13.2 µM (active).

Regarding `COc1ccc(-c2oc3cc(OC)ccc3c2C(=O)c2ccc(C#N)cc2)cc1`, the Potency entry in experiment [1] and in experiment [2] was “inactive” throughout.

With `N#CCNC(=O)c1ccc(-c2ccnc(Nc3ccc(N4CCOCC4)cc3)n2)cc1`, the results for the Potency in experiment [1] and in experiment [2] were 5.26 µM (active) and 16.6 µM (active), respectively.

For `C[C@@H]1C[C@H]2[C@@H]3CCC4=CC(=O)C=C[C@]4(C)C3(F)[C@@H](O)C[C@]2(C)[C@@]1(O)C(=O)CO` (some centres undefined), in experiment [1], the Potency was 0.059 µM (active). Also, the Potency result in experiment [2] was “inactive”.
